Data on three compounds can be found in PubChem BioAssay (Tox21).

A short description of experiment [1]: qHTS assay to identify small molecule antagonists of the sonic hedgehog signaling (Shh) pathway (AID 1259369; calls by dose curve; further: nearly all actives have a fitted effect of over 45% in size; further: potency means the concentration at half of the fitted maximal effect). To be noted: NIH/3T3 Gli1-Luc reporter, Shh antagonist, luminescence 24 h; series mostly up to 92.4 µM. The gist of the method:
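Inhibition of Shh signalling is measured as reduced Gli1-response-element firefly luciferase output in an NIH/3T3-derived stable reporter clone stimulated with conditioned medium for 24hr.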

The target in experiment [2] is Estrogen receptor beta (Homo sapiens) (UniProt Q92731). Kind of experiment: qHTS assay to identify small molecule agonists of the estrogen receptor beta (ER-beta) signaling pathway (AID 1259377; active means well fitted activation curve with a large enough effect in the signal ratio in the repeat runs, not every such curve was filed as active; the % refers to the signal ratio). Particulars: ER-beta-UAS-bla HEK293T, beta-lactamase FRET ratio, 16 h; series mostly up to 92.4 µM. The essentials:
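ER-beta-UAS-bla HEK293T (GripTite) cells carrying a UAS-driven beta-lactamase reporter, in medium with 2% charcoal-stripped FBS, were exposed to compounds for 16 hr at 37C; LiveBLAzer B/G FRET substrate was then added and fluorescence read after 2 hours at room temperature.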

The target is the same in experiment [3]. Briefly: qHTS assay to identify small molecule antagonists of the estrogen receptor beta (ER-beta) signaling pathway (AID 1259378; active means well fitted inhibition curve with a large enough effect in the signal ratio in the repeat runs, not every such curve was filed as active; the % refers to the signal ratio). Particulars: ER-beta-UAS-bla HEK293T, beta-lactamase FRET ratio, 16 h; series mostly up to 92.4 µM. The gist of the method: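 ER-beta-UAS-bla HEK293T (GripTite) cells in 2% charcoal-stripped FBS medium were preincubated 6 hr at 37C, dosed with compound, then stimulated with 1 nM E2 (final) for 16 hr; beta-lactamase reporter read by B/G FRET fluorescence after 2 hr substrate loading.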
For orientation: qHTS replaces the single test concentration by a dilution series.

Experiment [4] is described as follows: qHTS assay to identify small molecule agonists of the androgen receptor (AR) signaling pathway in the presence of an antagonist - cell viability counter screen (AID 1259379).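 Further: MDA-kb2 human breast cancer cells carrying an MMTV luciferase reporter; nearly all actives have a fitted effect of over 25% in size.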 Particulars: MDA-kb2 viability, CellTiter-Fluor, 16 h; series mostly up to 92.4 µM. The essentials: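 Fluorescence from CellTiter-Fluor, added after 15 hr and read 1 hr later, gave cell viability. Cells were MDA-kb2 exposed to compounds (15 concentrations) in the presence of 3.0uM nilutamide at 37C, 0% CO2.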

The nature of experiment [5]: qHTS assay to identify small molecule agonists of the estrogen receptor beta (ER-beta) signaling pathway - cell viability counter screen (AID 1259380). Further: nearly all actives have a fitted effect of over 30% in size. Particulars: ER-beta-bla HEK293T viability, CellTiter-Glo luminescence, 16 h; series mostly up to 92.4 µM. The gist of the method: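 Same-well viability counter screen. Cells: ER-beta-UAS-bla HEK293T, plated 6 hr before compound, in 2% charcoal-stripped FBS. Compound exposure 16 hr, 37C; viability by CellTiter-Glo luminescence after 30 min at room temperature.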

Experiment [6] concerns the target Androgen receptor (Homo sapiens) (UniProt P10275). Kind of experiment: qHTS assay to identify small molecule agonists of the androgen receptor (AR) signaling pathway in the presence of an antagonist (AID 1259381; calls by dose curve; further: nearly all actives have a fitted effect of over 15% in size). Particulars: MDA-kb2 MMTV-luciferase, AR agonist + nilutamide, 16 h; series mostly up to 92.4 µM. The essentials: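 Cells are MDA-kb2 (human breast carcinoma, MMTV-luc, AR/GR responsive). Nilutamide is present at 3.0uM final throughout; compounds are added at 15 concentrations and incubated 16hr at 37C before ONE-Glo luminescence detection.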

The nature of experiment [7]: qHTS assay to identify small molecule antagonists of the estrogen receptor beta (ER-beta) signaling pathway - cell viability counter screen (AID 1259382). Further: nearly all actives have a fitted effect of over 55% in size. Particulars: ER-beta-UAS-bla HEK293T viability, CellTiter-Glo luminescence, 16 h; series mostly up to 92.4 µM. The essentials:
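Following a 6 hr plating period, HEK293T cells carrying a UAS-driven beta-lactamase reporter under ER-beta control received compounds and 1nM E2 (final). After 16 hr at 37C and 2 hr substrate loading, CellTiter-Glo luminescence indicated viability.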

A short description of experiment [8]: qHTS assay to identify small molecule agonists or antagonists of the thyroid stimulating hormone receptor (TSHR) signaling pathway - wild type cell line counter screen (AID 1259384; calls by dose curve). To be noted: HEK293 wild type, cAMP HTRF counter-screen; series mostly up to 92.4 µM. The gist of the method:
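Wild-type HEK293 cells were plated 18 h at 37 C/5% CO2, pin-dosed with compound plus Ro20-1724 medium, held 30 min at room temperature, then given cAMP-d2 and anti-cAMP-cryptate; fluorescence was read after 1 h. Fifteen concentrations, triplicate.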

Experiment [9] deals with Thyrotropin receptor (Homo sapiens) (UniProt P16473). Kind of experiment: qHTS assay to identify small molecule antagonists of the thyroid stimulating hormone receptor (TSHR) signaling pathway (AID 1259385; calls by dose curve; further: nearly all actives have a fitted effect of over 20% in size). Particulars: TSHR-HEK293 cAMP HTRF, TSH-stimulated antagonist mode; series mostly up to 92.4 µM. The gist of the method: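 TSHR-HEK293 cells were plated and held 18 h at 37C/5% CO2, then given compound plus Ro20-1724 and stimulated with TSH at 1.5 ng/mL final. After 30 min at room temperature, cAMP was detected with cAMP-d2/anti-cAMP-cryptate (1 h) by fluorescence.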

The nature of experiment [10]: qHTS assay to identify small molecule agonists of the estrogen receptor alpha (ER-alpha) signaling pathway in the presence of an antagonist - cell viability counter screen (AID 1259386).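 Further: cells exposed to compounds for 22 h at 37 °C before the viability read; nearly all actives have a fitted effect of over 30% in size.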 To be noted: VM7Luc4E2 viability, CellTiter-Fluor fluorescence, 22 h; series mostly up to 92.4 µM. The essentials:
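Cells are starved of estrogens for 5 days in charcoal-stripped serum, seeded for 24hr and co-treated with ICI-182,780 (10.0nM final) and test compounds. After 22hr at 37C, viability is read as CellTiter-Fluor fluorescence.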

Experiment [11] has as its target Progesterone receptor (Homo sapiens) (UniProt P06401). Briefly: qHTS assay to identify small molecule antagonists of the progesterone receptor (PR) signaling pathway (AID 1346795; active means well fitted inhibition curve with a large enough effect in the signal ratio in the repeat runs, not every such curve was filed as active; the % refers to the signal ratio; further: potency means the concentration at half of the fitted maximal effect). To be noted: PR-UAS-bla HEK293T, beta-lactamase FRET ratio, 16 h; series mostly up to 92.4 µM. The essentials:
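PR-UAS-bla HEK293T cells carrying a UAS-driven beta-lactamase reporter were plated in medium with 2% charcoal-stripped FBS and rested 6 hr at 37C. Compounds were added with 1 nM R5020 (final) for 16 hr, then FRET substrate loaded 2 hr at room temperature.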

The nature of experiment [12]: qHTS assay to identify small molecule antagonists of the progesterone receptor (PR) signaling pathway - cell viability counter screen (AID 1346798). Further: nearly all actives have a fitted effect of over 50% in size. Further: potency means the concentration at half of the fitted maximal effect. Particulars: PR-UAS-bla HEK293T viability, CellTiter-Glo luminescence, 16 h; series mostly up to 92.4 µM. The gist of the method:
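PR-UAS-bla HEK293T cells in medium with 2% charcoal-stripped FBS were treated with compounds plus R5020 for 16 hr at 37C. Cell viability was then read by CellTiter-Glo luminescence after 30 min at room temperature in the same wells.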

A short description of experiment [13]: qHTS assay to identify small molecule agonists of the progesterone receptor (PR) signaling pathway - cell viability counter screen (AID 1346799; calls by dose curve; further: nearly all actives have a fitted effect of over 45% in size). To be noted: PR-UAS-bla HEK293T viability, CellTiter-Glo luminescence, 16 h; series mostly up to 92.4 µM. The gist of the method:
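PR-UAS-bla HEK293T cells, 3,000 per well in medium with 2% charcoal-stripped FBS, were preincubated 6 hr at 37C, then exposed to compounds for 16 hr; viability was read as CellTiter-Glo luminescence after 30 min at room temperature.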

A short description of experiment [14]: qHTS assay to identify small molecule antagonists of the TGF-beta/Smad signaling pathway - cell viability counter screen (AID 1346824). Further: nearly all actives have a fitted effect of over 50% in size. Particulars: SBE-bla HEK293T viability, CellTiter-Glo luminescence; series mostly up to 76.8 µM. The essentials:
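SBE-bla HEK 293T cells were plated overnight at 37 C, then given compounds in DMSO plus TGF-beta1 (added as 0.25 ng/mL solution) for 5 hr. After the bla read, CellTiter-Glo was added to the same wells and luminescence read after 30 min at room temperature.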

A short description of experiment [15]: qHTS assay to identify small molecule agonists of the TGF-beta/Smad signaling pathway - cell viability counter screen (AID 1346829). Further: top concentration of the series differs between compounds; nearly all actives have a fitted effect of over 45% in size. To be noted: SBE-bla HEK293T viability, CellTiter-Glo luminescence, 5 h; series mostly up to 76.8 µM. The essentials: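 After overnight seating at 37 C and 5% CO2, reporter cells got compounds for 5 hr and FRET substrate for 2 hr; cell viability then came from CellTiter-Glo luminescence.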

Experiment [16] in a line: qHTS assay to identify small molecule agonists of the TGF-beta/Smad signaling pathway (AID 1346859; active means well fitted activation curve with a large enough effect in the signal ratio in the repeat runs, not every such curve was filed as active; the % refers to the signal ratio). Particulars: SBE-bla HEK293T, TGF-beta/Smad beta-lactamase reporter, 5 h; series mostly up to 76.8 µM. The gist of the method: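 HEK 293T cells stably carrying a beta-lactamase reporter driven by the Smad binding element were seeded overnight, exposed to DMSO-dissolved compounds for 5 hr at 37 C, 5% CO2, then loaded with FRET substrate for 2 hr at room temperature.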

The target of experiment [17] is Thyrotropin-releasing hormone receptor (Homo sapiens) (UniProt P34981). Kind of experiment: qHTS assay to identify small molecule antagonists of the thyrotropin-releasing hormone receptor (TRHR) signaling pathway (AID 1346877; active means well fitted inhibition curve with a large enough effect in the repeat runs, not every such curve was filed as active). To be noted: TRHR-HEK293, TRH-induced calcium fluorescence, antagonist mode; series mostly up to 51.3 µM. The essentials:
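Cells (TRHR-HEK293) are plated and kept 18 h at 37 °C/5% CO2. A calcium-sensitive dye is added for 2 h, compound follows for 5 min at room temperature, and TRH is then given at 1 nM final.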

Experiment [18] has the same target. Briefly: qHTS assay to identify small molecule agonists of the thyrotropin-releasing hormone receptor (TRHR) signaling pathway (AID 1346891; calls by dose curve). Particulars: TRHR-HEK293 calcium fluorescence, agonist mode; series mostly up to 57.6 µM. The essentials: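 TRHR-expressing HEK293 cells were plated 18 h at 37 °C/5% CO2, loaded with calcium dye 2 h at 37 °C, then given compound in DMSO; fluorescence was read kinetically for 3 min at 1 s intervals.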

Molecules are shown by their SMILES. Results filed as inconclusive are left out. Some compounds were tested as several samples or in several runs, with calls that do not always agree. Activity calls are given as the source filed them. Unless noted, the call rests on the fitted dose curve; in most records, active means well fitted curve in the direction sought with a large enough effect in the repeat runs; inconclusive means weak or mixed curves; inactive means no such curve, though single readings can be large; an effect the other way counts as inactive or inconclusive.

Sequence of Estrogen receptor beta (Homo sapiens) (Q92731 whole entry, looked up): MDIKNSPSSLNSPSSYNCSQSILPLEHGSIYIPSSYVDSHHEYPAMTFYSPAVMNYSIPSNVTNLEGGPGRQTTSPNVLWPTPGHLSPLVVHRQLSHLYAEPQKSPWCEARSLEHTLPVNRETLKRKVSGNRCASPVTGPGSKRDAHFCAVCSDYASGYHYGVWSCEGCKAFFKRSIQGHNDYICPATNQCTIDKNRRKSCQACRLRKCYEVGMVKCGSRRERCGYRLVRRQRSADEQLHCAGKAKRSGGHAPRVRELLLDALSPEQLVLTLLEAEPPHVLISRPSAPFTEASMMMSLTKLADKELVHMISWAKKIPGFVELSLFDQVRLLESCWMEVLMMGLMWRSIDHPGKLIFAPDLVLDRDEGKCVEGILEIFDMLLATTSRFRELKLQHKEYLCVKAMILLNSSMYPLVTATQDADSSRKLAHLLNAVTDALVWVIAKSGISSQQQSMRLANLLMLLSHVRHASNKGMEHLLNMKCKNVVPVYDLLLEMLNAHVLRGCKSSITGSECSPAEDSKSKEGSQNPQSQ
Sequence of Progesterone receptor (Homo sapiens) (P06401 whole entry, looked up): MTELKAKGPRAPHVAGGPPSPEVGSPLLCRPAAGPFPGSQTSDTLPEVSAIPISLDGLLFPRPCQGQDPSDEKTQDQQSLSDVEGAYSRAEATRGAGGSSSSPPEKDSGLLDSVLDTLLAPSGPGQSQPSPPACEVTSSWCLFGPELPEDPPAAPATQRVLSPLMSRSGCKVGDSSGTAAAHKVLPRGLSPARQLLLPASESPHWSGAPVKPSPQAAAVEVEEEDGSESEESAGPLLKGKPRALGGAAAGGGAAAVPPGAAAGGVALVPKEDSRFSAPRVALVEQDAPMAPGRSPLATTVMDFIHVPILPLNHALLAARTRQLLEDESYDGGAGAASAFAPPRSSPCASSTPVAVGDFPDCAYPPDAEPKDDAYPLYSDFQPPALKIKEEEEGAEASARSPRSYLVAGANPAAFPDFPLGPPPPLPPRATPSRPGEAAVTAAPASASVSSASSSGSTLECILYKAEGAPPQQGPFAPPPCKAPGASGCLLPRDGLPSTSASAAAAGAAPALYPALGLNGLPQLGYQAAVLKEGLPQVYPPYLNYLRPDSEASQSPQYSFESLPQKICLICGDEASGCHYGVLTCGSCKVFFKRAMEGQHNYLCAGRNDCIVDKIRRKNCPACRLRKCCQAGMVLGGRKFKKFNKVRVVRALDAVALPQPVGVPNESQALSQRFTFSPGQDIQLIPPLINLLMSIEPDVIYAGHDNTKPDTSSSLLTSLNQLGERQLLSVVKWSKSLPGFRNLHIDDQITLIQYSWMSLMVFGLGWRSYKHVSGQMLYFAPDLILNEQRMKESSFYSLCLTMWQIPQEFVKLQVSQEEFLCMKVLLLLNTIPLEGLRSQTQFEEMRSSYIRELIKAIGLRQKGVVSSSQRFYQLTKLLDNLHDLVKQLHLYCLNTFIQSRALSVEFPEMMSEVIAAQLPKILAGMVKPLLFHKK
Sequence of Thyrotropin-releasing hormone receptor (Homo sapiens) (P34981 whole entry, looked up): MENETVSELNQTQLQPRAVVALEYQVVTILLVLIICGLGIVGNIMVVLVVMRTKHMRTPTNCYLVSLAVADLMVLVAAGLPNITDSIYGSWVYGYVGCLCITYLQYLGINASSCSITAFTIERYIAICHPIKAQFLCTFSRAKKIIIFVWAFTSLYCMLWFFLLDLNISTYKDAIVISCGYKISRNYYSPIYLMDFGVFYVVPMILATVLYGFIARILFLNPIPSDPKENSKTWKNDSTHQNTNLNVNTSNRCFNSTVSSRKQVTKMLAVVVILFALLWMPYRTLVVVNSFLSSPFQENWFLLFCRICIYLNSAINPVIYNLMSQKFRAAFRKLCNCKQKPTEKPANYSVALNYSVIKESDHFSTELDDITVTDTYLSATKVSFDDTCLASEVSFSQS
Sequence of Androgen receptor (Homo sapiens) (P10275 whole entry, looked up): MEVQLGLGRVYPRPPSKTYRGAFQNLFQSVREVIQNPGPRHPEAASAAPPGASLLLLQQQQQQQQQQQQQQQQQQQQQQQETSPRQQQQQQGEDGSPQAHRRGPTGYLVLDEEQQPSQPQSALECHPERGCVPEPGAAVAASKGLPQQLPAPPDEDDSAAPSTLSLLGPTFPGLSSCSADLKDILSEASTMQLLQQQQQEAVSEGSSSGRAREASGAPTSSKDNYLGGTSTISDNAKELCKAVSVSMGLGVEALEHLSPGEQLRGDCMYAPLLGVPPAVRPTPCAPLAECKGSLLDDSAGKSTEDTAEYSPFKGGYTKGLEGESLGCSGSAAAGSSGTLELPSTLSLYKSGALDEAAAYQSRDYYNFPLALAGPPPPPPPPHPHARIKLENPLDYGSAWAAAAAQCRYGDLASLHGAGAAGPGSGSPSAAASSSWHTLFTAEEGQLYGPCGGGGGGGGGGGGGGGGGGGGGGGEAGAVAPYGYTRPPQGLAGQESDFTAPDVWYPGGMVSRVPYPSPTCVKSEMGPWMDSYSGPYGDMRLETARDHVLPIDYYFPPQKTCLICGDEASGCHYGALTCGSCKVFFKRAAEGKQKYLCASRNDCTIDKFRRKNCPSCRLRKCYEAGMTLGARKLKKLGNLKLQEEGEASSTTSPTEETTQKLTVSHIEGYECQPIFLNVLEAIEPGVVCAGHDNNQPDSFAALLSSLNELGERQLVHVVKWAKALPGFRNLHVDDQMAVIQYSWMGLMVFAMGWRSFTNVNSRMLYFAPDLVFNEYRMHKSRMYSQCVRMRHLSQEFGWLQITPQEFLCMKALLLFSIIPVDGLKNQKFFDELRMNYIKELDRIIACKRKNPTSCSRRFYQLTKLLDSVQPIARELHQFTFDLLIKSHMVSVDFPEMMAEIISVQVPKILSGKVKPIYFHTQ
Sequence of Thyrotropin receptor (Homo sapiens) (P16473 whole entry, looked up): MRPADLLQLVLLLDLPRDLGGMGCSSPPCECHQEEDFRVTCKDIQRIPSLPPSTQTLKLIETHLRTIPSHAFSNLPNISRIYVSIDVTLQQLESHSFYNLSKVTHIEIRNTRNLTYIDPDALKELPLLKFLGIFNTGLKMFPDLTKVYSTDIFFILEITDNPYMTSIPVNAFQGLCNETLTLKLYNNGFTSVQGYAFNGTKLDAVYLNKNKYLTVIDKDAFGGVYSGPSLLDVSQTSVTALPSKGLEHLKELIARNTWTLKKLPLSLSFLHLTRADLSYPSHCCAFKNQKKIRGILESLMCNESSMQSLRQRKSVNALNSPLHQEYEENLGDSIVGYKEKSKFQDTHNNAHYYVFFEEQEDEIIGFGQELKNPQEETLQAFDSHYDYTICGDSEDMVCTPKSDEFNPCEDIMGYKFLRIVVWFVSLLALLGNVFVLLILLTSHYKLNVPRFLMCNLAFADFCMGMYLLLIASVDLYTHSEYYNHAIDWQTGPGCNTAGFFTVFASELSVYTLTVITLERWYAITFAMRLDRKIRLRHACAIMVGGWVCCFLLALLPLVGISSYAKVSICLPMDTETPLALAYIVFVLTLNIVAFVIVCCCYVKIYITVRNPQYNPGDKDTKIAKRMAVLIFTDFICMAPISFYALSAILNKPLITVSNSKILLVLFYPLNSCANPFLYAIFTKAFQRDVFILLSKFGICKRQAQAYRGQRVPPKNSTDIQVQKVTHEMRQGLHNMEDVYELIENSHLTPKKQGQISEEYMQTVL

`S=c1[nH]c2ccccc2[nH]1`: the Potency entry in experiment [1], in experiment [2], in experiment [3], in experiment [4], in experiment [5] and in experiment [7] was “inactive” each time. Besides, the Potency entry in experiment [8], in experiment [9], in experiment [10], in [13], in experiment [14] and in [15] was “inactive” each time. Also, the Potency entry in experiment [16] and in experiment [17] was “inactive” in each case. Besides, the result in [6] and in [18] was inactive. Besides, the Potency is 30.7 µM (active) in [11] and 24.4 µM (active) in experiment [12].
For the compound `COC(=O)Nc1nc2ccccc2[nH]1`, in experiment [1], the Potency was 24.3 µM (active) and inactive. The Potency result in [2], in experiment [3], in [4], in experiment [5], in experiment [7] and in experiment [8] was “inactive” throughout. Besides, the Potency entry in experiment [9], in experiment [10], in experiment [11], in [12], in experiment [13] and in experiment [15] was “inactive” throughout. Further, the Potency result in [16] and in experiment [17] was “inactive” in each case. Moreover, the result in experiment [6] and in [18] was inactive.
Regarding `O=C1CCCO1`, the Potency entry in experiment [1], in experiment [2], in experiment [3], in [4], in experiment [5] and in [7] was “inactive” each time. Also, the Potency entry in experiment [8], in experiment [9], in experiment [10], in experiment [11], in [12] and in experiment [13] was “inactive” each time. Moreover, the Potency entry in experiment [14], in experiment [15] and in experiment [17] was “inactive” throughout. Further, the result in [6] and in experiment [18] was inactive.
